The campaign covered roughly 2,100 compounds. About 770 (37%) were called active.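 Rule for the calls: active = by-eye trace score of 1 for enhancers or -1 for inhibitors, so actives lie on both sides (some results past the limit were not filed as active); inactive = score 0, or 3 fluorescent, or 4 baseline rise.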 Some of the results follow.
Each compound was assayed against G protein-activated inward rectifier potassium channel 2 (Homo sapiens) + G protein-activated inward rectifier potassium channel 1 (Homo sapiens) (UniProt P48051+P48549) (assay: GIRK1/2 thallium flux modulators, retest, confirmation, cell-based, HEK293 rmGlu8/hGIRK1/2, FluoZin-2 (AID 623911)). Conditions: HEK293 rmGlu8/hGIRK1/2, thallium flux FluoZin-2; actives lie on both sides; glutamate co-added at its EC20 level.
Sequence of G protein-activated inward rectifier potassium channel 2 (Homo sapiens) + G protein-activated inward rectifier potassium channel 1 (Homo sapiens) (P48051 whole entry, looked up): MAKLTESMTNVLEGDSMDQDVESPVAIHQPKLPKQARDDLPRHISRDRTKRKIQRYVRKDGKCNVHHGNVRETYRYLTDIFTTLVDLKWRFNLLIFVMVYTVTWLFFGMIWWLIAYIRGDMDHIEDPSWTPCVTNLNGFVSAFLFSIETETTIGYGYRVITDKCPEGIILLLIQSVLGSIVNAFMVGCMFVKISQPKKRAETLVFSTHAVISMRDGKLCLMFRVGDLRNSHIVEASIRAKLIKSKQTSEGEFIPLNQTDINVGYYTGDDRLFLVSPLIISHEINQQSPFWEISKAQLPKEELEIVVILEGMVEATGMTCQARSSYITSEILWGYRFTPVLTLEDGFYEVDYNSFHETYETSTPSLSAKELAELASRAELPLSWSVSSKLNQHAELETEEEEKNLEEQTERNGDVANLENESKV
Sequence of G protein-activated inward rectifier potassium channel 2 (Homo sapiens) + G protein-activated inward rectifier potassium channel 1 (Homo sapiens) (P48549 whole entry, looked up): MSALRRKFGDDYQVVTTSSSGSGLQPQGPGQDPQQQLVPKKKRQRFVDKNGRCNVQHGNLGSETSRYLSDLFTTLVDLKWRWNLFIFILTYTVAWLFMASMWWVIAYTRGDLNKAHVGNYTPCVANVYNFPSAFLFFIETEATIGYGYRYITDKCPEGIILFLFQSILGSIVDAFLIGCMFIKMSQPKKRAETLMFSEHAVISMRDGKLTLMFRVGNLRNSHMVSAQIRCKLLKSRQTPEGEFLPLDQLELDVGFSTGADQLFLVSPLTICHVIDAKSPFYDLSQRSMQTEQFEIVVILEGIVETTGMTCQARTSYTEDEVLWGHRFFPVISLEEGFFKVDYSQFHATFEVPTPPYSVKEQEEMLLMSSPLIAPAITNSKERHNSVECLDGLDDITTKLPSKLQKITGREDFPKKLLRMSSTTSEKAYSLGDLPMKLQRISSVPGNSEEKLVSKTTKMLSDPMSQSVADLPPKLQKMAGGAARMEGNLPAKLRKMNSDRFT

Manual score, active:
Cc1ccccc1Cn1c(=N)n(CC(=O)c2ccco2)c2ccccc21 -1
CCOC(=O)c1c(NC(=S)NC)sc2c1CC(C)(C)SC2 1
O=C(Nc1ccc(Cl)cc1)NC1CCCCC1Cc1ccco1 (centres undefined) 1
CC(C)C1Cc2c(sc3c2c(=O)n(Cc2ccccc2)c2nncn32)CO1 (centres undefined) 1
OCCCN=c1cc(-c2ccccc2)oc2ccc(Cl)cc12 -1
CCOC(=O)c1ccc(NC(=S)NC2CCCC2)cc1 1
Fc1cccc2sc(Nc3nnc(-c4ccco4)o3)nc12 1
CCCCCC(=O)NC(=S)NNC(=O)c1ccc([N+](=O)[O-])cc1 1
CC1CCCCC1NC(=S)Nc1ccc(SC(F)F)cc1 (centres undefined) 1
O=C(NC(NC(=S)Nc1ccc(Cl)cc1Cl)C(Cl)(Cl)Cl)c1cccc([N+](=O)[O-])c1 (centres undefined) 1
CCc1ccc(CNCCNCC(C)O)cc1 (centres undefined) 1
C=CCn1c(O)c(N=NC(=O)OC(C)(C)C)c2ccccc21 1
O=C(c1csc2c1CCCC2)N1CCN(c2ccc(F)cc2)CC1 -1
CCOc1ccc(NC(=O)Nc2cc(C)ccc2OC)cc1 1
COc1ccc(/C=C2\SC(=O)NC2=S)cc1OC 1
Cc1ccccc1NC(=S)NNC(=O)c1csc2c1CCC(C)C2 (centres undefined) 1
Cc1oc(-c2ccccc2F)nc1CS(=O)(=O)CC(=O)NCCN(C)C1CCCCC1 -1
Cc1cc(NC(=O)CSc2nc(C3CC3)nc3sc(C)c(C)c23)no1 1
Cc1ccc2cccc(S(=O)(=O)N3CCN(c4ccccc4F)CC3)c2n1 -1
COc1ccc(OC)c(C(=O)c2coc3ccc(O)c(CN4CCOCC4)c23)c1 -1
CC(C)(C)NC(=O)C(=O)NNC(=O)COc1ccc(Br)cc1 1
CC12CCC(C(=O)N(CSC(=S)N/N=C\c3ccccc3)C1=O)C2(C)C (centres undefined) 1
O=C(NC(=S)NCCc1ccccc1)c1ccco1 1
COCCn1c(CN(Cc2ccccc2)Cc2ccccc2)nc2c1c(=O)n(C)c(=O)n2C -1
Cc1ccc(C(C(=O)NC2CCCC2)N2CCCC(C)C2)cc1 (centres undefined) -1

Manual score, inactive:
CC(C)Oc1ccc(C2CC(=O)N(c3ccccc3)C2=O)cc1 (centres undefined) 0
C/C(=N\NC(N)=S)c1ccc(Cl)s1 0
COc1cc(/C=C2/SC(=S)NC2=O)ccc1OS(=O)(=O)c1ccc(C)cc1 0
O=C(CSc1ccccc1)N(c1ccc(Br)cc1)c1nccs1 0
CCCSc1nc2sc3c(c2c(=O)[nH]1)CCN(Cc1ccccc1)C3 3
COc1ccc2cc(C(=O)NCC(=O)O)sc(=O)c2c1OC 0
Cc1ccc2cccc(NC(=S)NC(=O)c3ccnn3C)c2n1 0
COc1ccc2nc3oc(C(=O)Nc4ccc(OC)c(OC)c4)cc3cc2c1 0
CCCOc1ccc(/C=N/NC(=O)C(=O)Nc2ccccn2)cc1 0
CC(C)(C)CC(=O)Nc1ccc(C(N)=O)cc1 0
COc1cccc(C(=O)NC(=S)N2CCN(c3ccc(C(F)(F)F)cc3[N+](=O)[O-])CC2)c1 0.5
COC(=O)c1cc(OC)c(OC)cc1NC(=O)Nc1ccc(OC)cc1OC 0
CN(C)CCCOc1ccc(C(C)(C)c2ccccc2)cc1 0
CC(C)CCn1c(SCC#N)nc2c(sc3ccccc32)c1=O 0
Cc1cccc(C(=O)NC(=S)Nc2ccccc2C(F)(F)F)c1 0
O=C(COC(=O)CCC1CCCC1)Nc1nc2c(F)c(F)c(F)cc2s1 0.5
Cc1cc(NC(=O)CSc2nc3ccccc3c(=O)n2Cc2ccccc2)no1 0
Cc1ccc(SC(C)C(=O)Nc2ccc(S(=O)(=O)N3CCOCC3)cc2)cc1 (centres undefined) 0
CC(=O)Oc1ccc(N(C(C)=O)S(=O)(=O)c2cccs2)c2ccccc12 0
Cc1c(C(=O)O)c(=S)sn1CCOc1ccccc1 0
Cc1ccc(CNC(=O)Cc2csc(Nc3nc(=S)[nH]c4ccccc34)n2)cc1 0.5
Cc1noc(C)c1CSc1nc2ccccc2c(=O)n1-c1ccc(F)cc1F 0
O=C(CSc1nc2ccc(Cl)cc2[nH]1)Nc1ccc2c(c1)CCC2 0
CCc1c(C)nc(SCC(=O)N2CCc3ccccc32)[nH]c1=O 3
Cc1cccc2cc(/C=C3\N=C(c4ccccc4)OC3=O)c(N3CCOCC3)nc12 3
O=c1c2c(nc3c(-c4cccc(Br)c4)c[nH]n13)CCCC2 0
COc1ccc(C(OC(=O)c2cccs2)C(=O)NCC2CCCO2)cc1 (centres undefined) 0
COc1ccc(C2=Nn3c(nnc3C3CCCCC3)SC2)cc1OC 0
CCC(CC)c1nnc(NC(=O)C2COc3ccccc3O2)s1 (centres undefined) 0
O=C(COc1ccc(Br)cc1Cl)NC(=S)N1CCc2ccccc21 0.5
Cc1ccc(OCC(=O)N/N=C/c2cccn2C)cc1 0
Nc1sccc1C(=O)c1ccccc1 0
S=c1[nH]nc(-c2cc3ccccc3o2)n1Cc1ccccc1 0.5
COc1cc(NC(=O)CSCc2cnn(-c3ccccc3)c2-n2cccc2)cc(OC)c1 0
Cc1cc(C)c2oc(-c3ccc(C)c(NC(=S)NC(=O)c4cccs4)c3)nc2c1 0
O=c1[nH]c(SCc2ccccc2Cl)nc2c1CCCC2 0
Cc1ccccc1C(=O)Nc1nc(=S)ss1 0
COc1ccc(C(=O)N/N=C/c2ccc3cccc(OCc4ccccc4)c3n2)cc1 0
CC(C)Oc1ccccc1C1Nc2ccccc2C(=O)N1c1ccc2c(c1)OCCO2 (centres undefined) 0
COC(=O)c1sccc1NC(=O)CSc1ccccc1NS(=O)(=O)c1ccccc1Cl 0
O=c1c2c(nc3c(-c4ccc(Cl)cc4)c[nH]n13)CCCC2 0
S=C(NN=C1C2CC3CC(C2)CC1C3)Nc1ccccc1 0
C=C(C)C1CC=C(C)/C(=N/NC(=S)Nc2ccccc2)C1 (centres undefined) 0
O=C(O)CCC(=O)NC1CCCCCCC1 0

Reference: PubChem BioAssay AID623911 (Vanderbilt High Throughput Screening Facility, 2012)
